Assay outcomes (PubChem BioAssay)
Compounds with a hit are over-represented: about 1.3% of the library has one in this group of screens.
Gli-Sufu block: antagonists of Gli-Sufu signaling. Sufu-KO-LIGHT fibroblasts, Gli luciferase reporter luminescence. inhibition, % at 5 µM. 0.74% of 340,000 active. AID 588413;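 active = inhibition above about 55%, limit read from the data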;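 also: 0% = DMSO-treated cells and 100% = wells with medium but no cells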
SRC2 inh: inhibits human steroid receptor coactivator 2; Q15596; HEK293 GAL4-SRC2 luciferase reporter, luminescence; inhibition, % at 9 µM; 0.17% of 370,000 active; AID 651957;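 active = inhibition above the mean inhibition of all tested compounds plus 3 SD, set per campaign, cut at about 52% in these data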;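 also: 0% = DMSO treated cells and 100% = cells given Gossypol at 36 µM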
NCOA1 inh: inhibitors of human steroid receptor coactivator 1 (SRC1) | 0.12% of 360,000 active | HEK293 GAL4-SRC1 luciferase reporter, luminescence | Q15788 | AID 588354 | inhibition, % at 3.6 µM;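 active = inhibition above the campaign mean plus 3 SD, with each screening campaign given its own cutoff, cut at about 60% in these data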;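 also: 0% = DMSO treated cells and 100% = gossypol at 36 µM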
SRC3 inh: human NCOA3 inhibition. Q9Y6Q9. HEK293 GAL4-SRC3 luciferase reporter, luminescence. inhibition, % at 3.6 µM. 0.17% of 360,000 active;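 active = inhibition above a per-campaign cutoff, the mean of all compounds plus 3 SD, cut at about 60% in these data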;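 also: 0% = DMSO-treated cells and 100% = gossypol-treated cells at 36 µM; higher means less SRC3-driven luciferase light from the GAL4 reporter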
Target sequence (Q9Y6Q9 whole entry, looked up, the tested form may be a part): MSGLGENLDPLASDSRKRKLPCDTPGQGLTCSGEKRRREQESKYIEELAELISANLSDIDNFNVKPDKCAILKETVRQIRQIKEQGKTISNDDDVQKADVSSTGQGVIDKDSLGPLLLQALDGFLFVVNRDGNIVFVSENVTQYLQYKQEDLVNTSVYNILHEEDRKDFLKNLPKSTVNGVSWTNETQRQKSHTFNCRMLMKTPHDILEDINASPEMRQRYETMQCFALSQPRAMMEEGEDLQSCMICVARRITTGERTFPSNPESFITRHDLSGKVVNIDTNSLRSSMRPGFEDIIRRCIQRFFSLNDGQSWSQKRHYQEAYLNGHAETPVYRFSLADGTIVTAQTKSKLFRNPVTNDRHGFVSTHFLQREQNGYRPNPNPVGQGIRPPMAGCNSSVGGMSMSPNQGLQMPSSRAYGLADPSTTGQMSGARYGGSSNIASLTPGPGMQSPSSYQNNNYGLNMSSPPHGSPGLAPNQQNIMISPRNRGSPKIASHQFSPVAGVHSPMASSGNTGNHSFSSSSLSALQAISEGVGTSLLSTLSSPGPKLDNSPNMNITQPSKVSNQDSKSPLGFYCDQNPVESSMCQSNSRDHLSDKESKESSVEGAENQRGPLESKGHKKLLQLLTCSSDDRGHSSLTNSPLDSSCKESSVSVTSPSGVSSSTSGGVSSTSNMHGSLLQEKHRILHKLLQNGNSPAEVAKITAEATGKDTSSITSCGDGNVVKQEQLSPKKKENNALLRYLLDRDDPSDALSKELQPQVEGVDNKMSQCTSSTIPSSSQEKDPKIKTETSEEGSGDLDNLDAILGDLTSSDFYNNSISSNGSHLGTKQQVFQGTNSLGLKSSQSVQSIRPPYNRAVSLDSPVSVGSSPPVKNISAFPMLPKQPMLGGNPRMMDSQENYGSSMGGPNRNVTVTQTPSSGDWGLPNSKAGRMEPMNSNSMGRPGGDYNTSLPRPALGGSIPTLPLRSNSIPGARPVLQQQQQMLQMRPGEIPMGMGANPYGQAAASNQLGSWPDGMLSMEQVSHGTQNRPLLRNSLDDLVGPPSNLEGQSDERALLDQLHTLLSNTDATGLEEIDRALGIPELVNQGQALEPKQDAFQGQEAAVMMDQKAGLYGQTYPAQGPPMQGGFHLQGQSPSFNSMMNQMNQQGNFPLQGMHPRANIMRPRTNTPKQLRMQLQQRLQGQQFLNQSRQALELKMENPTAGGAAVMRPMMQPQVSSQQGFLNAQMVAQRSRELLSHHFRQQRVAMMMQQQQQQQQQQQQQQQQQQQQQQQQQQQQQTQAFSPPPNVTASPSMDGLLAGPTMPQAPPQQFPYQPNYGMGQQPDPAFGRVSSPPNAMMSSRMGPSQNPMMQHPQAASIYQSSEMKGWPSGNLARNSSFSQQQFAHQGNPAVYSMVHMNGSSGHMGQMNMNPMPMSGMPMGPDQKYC
NR5A2 inv ag: NR5A2 inverse agonism in reporter assay; O00482; HEK293T StAR-luciferase reporter, LRH-1 transfected, 24 h; inhibition, % at 3.6 µM; 0.13% of 360,000 active;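 active = inhibition above the mean inhibition of all tested compounds plus 3 SD, cut at about 73% in these data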;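 also: 0% = DMSO wells and 100% = reporter-only cells lacking LRH-1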
COUP-TFII inh: NR2F2 (human) inhibition, primary screen | P24468 | 0.7% of 370,000 active | HEK293T NGFI-A luciferase reporter, luminescence | AID 686940 | inhibition, % at 8.6 µM;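 active = inhibition above a per-plate cutoff, mean inhibition of test wells between control levels plus 3 SD, cut at about 38% in these data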;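 also: cells cotransfected with COUP-TFII expression vector driving the NGFI-A reporter; 0% = median of COUP-TF2 test wells and 100% = reporter-only cells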
Gal4-VP16 ctr: counter-screen for COUP-TFII antagonists: inhibitors of VP16 | shares compounds with COUP-TFII inh | HEK293 Gal4-VP16 luciferase reporter, luminescence | inhibition, % at 8.5 µM | 25% of 2,500 active; in the data active = inhibition above about 13%
NR2F2 inh conf: confirmation of human COUP-TFII (NR2F2) inhibitors | shares compounds with COUP-TFII inh | HEK293 NGFI-A luciferase reporter, luminescence | inhibition, % at 8.5 µM | 45% of 2,500 active | AID 687008;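 active = mean inhibition over three repeats above a set limit taken from the earlier primary screen, cut at about 38% in these data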;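 also: 100% = cells given the luciferase reporter alone without the COUP-TF2 vector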
Numbers without * were called inactive; . = no result given.

SMILES	Gli-Sufu block	SRC2 inh	NCOA1 inh	SRC3 inh	NR5A2 inv ag	COUP-TFII inh	Gal4-VP16 ctr	NR2F2 inh conf
Cc1ccc(C(=O)N(C)[C@H]2C[C@H]3c4[nH]c5c(-c6ccccc6)cccc5c4CCN3C(=O)[C@H]2[C@H](C)O)cc1	.	2.5	.	.	.	-1.7	.	.
Cc1csc(SCC(=O)c2cc(C)n(Cc3cccs3)c2C)n1	12.9	36.2	28.9	42.8	27.8	67.2*	37.2*	79.6*
CCC(=O)Nc1cccc(C2=NOC3(C2)C[C@@H](C(N)=O)N(C(=O)COc2ccc(Cl)cc2)C3)c1 (stereo partly drawn)	-7.5	10.1	1.5	3.2	2.3	14.2	.	.
O=C(Cn1nnc(N2CCOCC2)n1)NN=Cc1ccccc1Cl	.	-19.1	.	.	.	6.1	.	.
CCOC(=O)[C@]12CCCCC/C=C\1N(Cc1ccc(OC)cc1)C(=O)[C@H]2CC(=O)NCC12CC3CC(CC(C3)C1)C2	.	-6.8	.	.	.	-3.8	.	.
Cc1ccc2oc(-c3cccc(NC(=S)NC(=O)/C=C/c4ccco4)c3)nc2c1	29.1	-6.8	-21.8	4.1	17.1	47.0*	-30.6	-12.6
CC(=O)c1cc(-c2ccc3nonc3c2)c(=O)n2c1CCC2	.	-8.3	.	.	.	-2.5	.	.
Cc1cc(/C=C2\Sc3ccccc3N2C)cc(C)[n+]1CC1CCCO1 (stereo not drawn)	88.3*	-1.4	42.5	47.6	61.6	49.2*	11.7	62.0*
CCOC(=O)[C@@]12CCCC3=C1N(CCC3)C(=O)[C@H]2CC(=O)N1CCSCC1	.	12.1	.	.	.	0.3	.	.
O=C(NO)c1ccc(OC(F)F)cc1	4.7	17.2	18.2	9.3	4.6	45.3*	-11.0	35.7
Cc1oc(C(C)(C)C)cc1C(=O)Nc1ccc(C(=O)O)cc1	0.6	-31.2	-50.7	-52.8	-180.6	-17.0	.	.
COc1ccc2nc(C)cc(N3CCC(C(N)=O)CC3)c2c1	-1.1	-5.1	11.5	20.0	9.4	-5.5	.	.
Cc1ccc(S(=O)(=O)N2CCN(C(=O)C3CCCO3)CC2)cc1C (stereo not drawn)	3.4	-14.8	15.0	-1.5	6.5	-9.6	.	.
O=C(CCCOc1ccccc1)Nc1cccnc1	-1.8	2.5	-4.5	5.7	-13.5	-11.3	.	.
FC(F)(F)c1cccc(NC(=S)N(CCCN2CCCC2)Cc2cccn2Cc2ccc(Cl)cc2)c1	-4.0	1.5	1.3	37.8	12.5	38.5*	-2.2	1.1
O=C(CCl)Nc1ccc(C(=O)NCC2COc3ccccc3O2)cc1 (stereo not drawn)	.	44.2	.	.	.	39.9*	66.6*	25.1
O=C(CSc1ncnc2ccccc12)NCCc1ccccc1	-1.1	5.2	-24.7	7.3	14.8	4.0	.	.
OCCN(CCO)CC(O)COc1ccc(C23CC4CC(CC(C4)C2)C3)cc1 (stereo not drawn)	18.3	73.5*	41.7	55.2	39.8	87.1*	62.5*	72.2*
Cc1cc(C(=O)NC2CCCc3c2cnn3-c2ccc(C(C)(C)C)cc2)nn1C (stereo not drawn)	57.5*	12.3	2.1	32.5	20.3	64.0*	3.4	70.7*
OCC1(Cc2ccccc2)CCN(Cc2cnc(-c3ccc(Cl)cc3)nc2)CC1	5.0	-50.2	-20.8	-17.4	-17.7	43.1*	-37.9	8.7
C=CCC1(CC=C)CCCN1C(=O)c1cc(COc2cncc(Cl)c2)on1	.	25.9	10.5	16.0	-8.0	47.7*	-14.2	28.8
COc1cccc(CCN2CCC(CNS(=O)(=O)c3cc(-c4cc(C)no4)ccc3C)CC2)c1	46.2	24.5	-12.2	27.0	8.6	41.2*	-0.1	26.1
Cc1cc(N2CCN(C(=O)Oc3ccc([N+](=O)[O-])cc3)CC2)c2ccccc2n1	.	23.9	.	.	27.6	43.0*	0.6	20.3
O=C(c1cccs1)C1CCN(c2ncnc3sccc23)CC1	.	.	.	.	.	75.8*	11.9	68.5*
CCN1/C(=C/c2ccc3cc(C)ccc3[n+]2CC)Sc2ccccc21	88.7*	-29.8	65.1*	55.1	95.7*	85.5*	1.4	78.8*
SMILES	Gli-Sufu block	SRC2 inh	NCOA1 inh	SRC3 inh	NR5A2 inv ag	COUP-TFII inh	Gal4-VP16 ctr	NR2F2 inh conf
O=S(=O)(c1ccc(CN2CCOCCOCCN(Cc3ccc(S(=O)(=O)C(F)(F)F)cc3)CCOCC2)cc1)C(F)(F)F	.	.	.	.	.	61.6*	6.7	18.6
COc1ccc(N(CC(=O)NCc2ccc3c(c2)OCO3)C(=O)c2csnn2)cc1	-20.4	-41.0	4.7	4.6	-1.3	-26.1	.	.
COc1ccc(C2CC(C(F)(F)F)n3nc(C(=O)O)c(Cl)c3N2)cc1OC (stereo not drawn)	2.3	1.3	1.5	12.9	-18.8	-5.8	.	.
CCOC(=O)c1c(NC(=S)N2CCN(C)CC2)sc2c1CCN(C(=O)OCC)C2	8.6	-11.2	-4.5	34.9	-12.5	39.3*	0.6	7.6
CC(=O)NC(=S)Nc1ccccc1C(=O)NC1CCCCC1	-8.1	0.4	1.8	13.5	-31.5	1.2	.	.
COc1cc(N(C)C)ccc1C=c1c2ccccc2n2c1cc(-c1ccccc1)[n+]2C	90.7*	-53.7	23.4	62.9*	69.3	67.0*	8.9	73.1*
COc1cccc2c1C(=O)C=C(C)C2=O	16.7	-8.9	-1.2	8.6	21.3	2.7	.	.
O=C(Nc1ccc(S(=O)(=O)N2CCOCC2)cc1)c1ccc(S(=O)(=O)N2CCOCC2)cc1	7.1	5.0	-8.1	10.2	0.5	-9.1	.	.
N#Cc1ccc(-c2ccc(OCC(=O)Nc3cccnc3)cc2)cc1	-2.5	53.3*	-15.4	-8.1	37.0	47.0*	-4.3	23.4
COC(=O)[C@@]12CCCCC=C1N(CCc1ccc(Cl)cc1)C(=O)[C@H]2CC(=O)NCC12CC3CC(CC(C3)C1)C2	.	15.2	.	.	.	-12.1	.	.
O=C(NCc1ccccc1)c1cc(C2CCCN(C(=O)C3CCCCC3)C2)on1 (stereo not drawn)	.	4.0	-21.2	-6.2	-3.4	101.4*	-15.7	-16.2
CCN1C(=NCCOC)N[C@@H](c2cccc(C(F)(F)F)c2)C(C(=O)OC)=C1C	14.2	16.4	-4.3	0.9	-0.9	-7.3	.	.
N#Cc1cccc(-c2ccccc2C(=O)NC2CCCCN(Cc3ccc(Cl)cc3)C2=O)c1 (stereo not drawn)	.	-5.0	.	.	.	16.5	.	.
O=C(c1ccc(Cl)cc1)C1CCN(c2ncnc3sccc23)CC1	.	.	.	.	.	69.0*	0.0	55.8*
CCOC(CNC(=O)c1cc2c(=O)n(CC)c3ccccc3c2s1)OCC	10.6	-24.2	-9.1	9.8	15.8	-12.6	.	.
O=c1c2ccccc2sc2ccc(C#CC3(O)CCCCC3)cc12	83.0*	84.9*	92.7*	92.5*	90.9*	95.8*	90.0*	105.0*
